Most compounds without a hit are left out; they make up all but 12% or so of the library.
PLK1 PBD block: inhibitors of human PLK1 polo-box domain binding. AID 720504. Potency, µM, for inactives: max response, negative = inhibition, hits mostly inhibitors. P53350. actives 2.8% (n = 360,000). Plk1 PBD binding of FITC phosphopeptide, fluorescence polarization; further: potency means the concentration at half of the fitted maximal effect; series mostly up to about 57 µM; on the % scale 0 is the no-effect control and ±100 the full control effect; nearly all actives have a fitted effect of over 65% in size
Target sequence (P53350 whole entry, looked up, the tested form may be a part): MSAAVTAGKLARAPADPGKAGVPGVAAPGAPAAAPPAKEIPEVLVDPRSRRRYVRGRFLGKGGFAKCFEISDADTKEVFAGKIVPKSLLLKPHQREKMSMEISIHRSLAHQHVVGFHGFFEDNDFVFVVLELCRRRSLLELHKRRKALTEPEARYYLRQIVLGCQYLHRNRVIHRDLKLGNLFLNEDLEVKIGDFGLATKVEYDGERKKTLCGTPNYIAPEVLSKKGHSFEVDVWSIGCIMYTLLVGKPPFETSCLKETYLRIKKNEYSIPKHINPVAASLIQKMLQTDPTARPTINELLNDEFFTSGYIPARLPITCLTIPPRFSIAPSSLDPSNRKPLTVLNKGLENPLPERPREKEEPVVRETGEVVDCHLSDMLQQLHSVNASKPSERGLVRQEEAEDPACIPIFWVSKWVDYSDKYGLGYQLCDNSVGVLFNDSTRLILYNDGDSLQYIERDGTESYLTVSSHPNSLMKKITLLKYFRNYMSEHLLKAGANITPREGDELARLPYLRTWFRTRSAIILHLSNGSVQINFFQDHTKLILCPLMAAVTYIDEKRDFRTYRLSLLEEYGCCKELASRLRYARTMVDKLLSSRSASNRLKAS
HP1b binding inh: blocks HP1-beta chromodomain binding to methylated histone tails. actives 0.56% (n = 390,000). AlphaScreen HP1-beta / biotin-H3K9me3 peptide binding. AID 540317. Potency, µM (doses to about 114 µM), for the others: top-dose activity change, negative = inhibition, hits mostly inhibitors; further: potency means the concentration at half of the fitted maximal effect; nearly all actives have a fitted effect of over 70% in size
Target sequence (P83916 whole entry, looked up): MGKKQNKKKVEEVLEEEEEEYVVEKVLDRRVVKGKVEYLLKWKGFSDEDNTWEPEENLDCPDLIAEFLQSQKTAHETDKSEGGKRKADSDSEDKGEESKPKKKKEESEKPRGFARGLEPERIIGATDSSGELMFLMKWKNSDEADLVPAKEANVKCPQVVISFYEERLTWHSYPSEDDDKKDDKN
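AlphaScreen: HP1-beta (50 nM) preformed 30 min with biotin-H3(1-18)K9me3 peptide (50 nM) in PBS pH 7.4, 0.01% Tween-20. Compound added for 30 min at RT, then streptavidin donor/nickel chelate acceptor beads (10 ug/mL) for 30 min.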
PI5P4Ka inh: blocks human PI5P4K alpha kinase activity; max response, %; PI5P4Kalpha enzyme, ADP-Glo luminescence, 60 min; stronger effect = lower value; AID 652105; actives 1.2% (n = 330,000); active means max response of -50% or lower; inconclusive means between -30% and -50%; inactive means -30% or higher; further: value at the top dose of about 77 µM; on the % scale 0 is the no-effect control and ±100 the full control effect
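ADP-Glo luminescence end-point read after a 60 min room-temperature kinase reaction of PI5P4Kalpha plus substrate, initiated with ATP at 5 microM final. Buffer: 0.038 M HEPES pH 7.4, EGTA, 0.1% CHAPS, 5% DMSO.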
JMJD2A Tudor inh: blocks the human JMJD2A Tudor domain. O75164. AlphaScreen JMJD2A-Tudor / H3K4me3 peptide binding. Potency, µM (top dose mostly 114 µM), for inactives: at the highest dose activity change, negative = inhibition, hits mostly inhibitors. actives 4.4% (n = 390,000); further: potency means the concentration at half of the fitted maximal effect; on the % scale 0 is the no-effect control and ±100 the full control effect; nearly all actives have a fitted effect of over 50% in size
BAZ2B inh: BAZ2B (human) inhibition; Q9UIF8; Potency, µM (top dose mostly 114 µM), without a hit: top-dose activity change, negative = inhibition, hits mostly inhibitors; AlphaScreen BAZ2B-H3K14Ac peptide displacement; actives 4.4% (n = 360,000); further: potency means the concentration at half of the fitted maximal effect; on the % scale 0 is the no-effect control and ±100 the full control effect; nearly all actives have a fitted effect of over 60% in size
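In this displacement format the biotinylated H3(5-23) peptide acetylated at Lys14 serves as ligand at 50 nM, with BAZ2B at 50 nM in PBS pH 7.4 containing 0.01% Tween-20. Donor and acceptor beads are 10 ug/mL final.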
G9a inh: G9a (human) methyltransferase inhibition. Q96KQ7. G9a H3K9 monomethylation, AlphaScreen, 2 h. Potency, µM (series often up to 102 µM), for the others: at the top dose activity, negative = inhibition, hits mostly inhibitors. actives 8.8% (n = 350,000). AID 504332; further: potency means the concentration at half of the fitted maximal effect; on the % scale 0 is the no-effect control and ±100 the full control effect; nearly all actives have a fitted effect of over 75% in size
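Quantitative HTS format: methyltransferase activity on a biotin-tagged H3K9 peptide is measured by AlphaScreen, using a rabbit anti-monomethyl-H3K9 antibody with streptavidin donor and anti-IgG acceptor beads. Final levels are 20 nM enzyme, 500 nM peptide, 20 uM SAM; 2 h RT.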
Active calls of the source: *; ? = inconclusive; nt = not tested or not shown; [ ] = remark or other dose. Unless noted, the call rests on the fitted dose curve; in most records, active means well fitted curve in the direction sought with a large enough effect; inconclusive means small, poorly fitted or top-dose-only effect, or another doubt; inactive means no such curve, though single readings can be large; an effect the other way counts as inactive or inconclusive.

SMILES | PLK1 PBD block | HP1b binding inh | PI5P4Ka inh | JMJD2A Tudor inh | BAZ2B inh | G9a inh
CCc1nn(CC(=O)NCCCN2CCOCC2)c(=O)c2cc3cc(F)ccc3n12 | -26.4% | 65.5% | 2.3 | -0.8% | -11.2%[57.1 µM] | 50.1µM*
COc1ccc(OCC(=O)N/N=C/c2ccc(OC)c(OC)c2C(=O)O)cc1 | 1.9% | 34.1% | -3.0 | 2.8% | -2.6% | 1.6%[59 µM]
O=C(CN1CCN(S(=O)(=O)c2ccc3ccccc3c2)CC1)Nc1ccc(N2CCOCC2)cc1 | -9.6% | -9.2% | -10.7 | -43.5% | -37.7% | 39.8µM*
COc1cc(NC(=O)Cn2cnc(S(=O)(=O)N3CCC(C)CC3)c2)cc(OC)c1OC | -3.9% | 45.0% | 8.0 | -23.7% | -15.5% | -13.4%
Cc1nc2c(-c3ccccc3)c(C)[nH]n2c(=O)c1Cc1ccc(Br)cc1 | nt | 42.0% | nt | -28.7% | -31.9% | 45.8%[59 µM]
CCOC(=O)C(NCc1ccccn1)(NC(=O)c1cccnc1)C(F)(F)F (configuration not stated) | -8.8% | 42.3% | 2.7 | 63.1µM* | 56.2µM* | -7.3%[12.7 µM]
CCN(CC)CCCN1C(=O)C(O)=C(C(=O)c2cc3ccccc3o2)C1c1ccccn1 (configuration not stated) | 26.7µM* | -3.2% | 3.8 | 0.8%[11.4 µM] | -26.1% | ?
Cc1ccc(/C=N/N2CCN(c3ccccn3)CC2)o1 | 1.9% | 47.2% | 1.9 | -17.6% | -26.9% | -46.7%
CC(C)CCN1C(=O)c2ccc(C(=O)Nc3ccccc3C(=O)O)cc2C1=O | -23.0% | 5.0% | -60.3* | -23.8% | -7.9% | -14.6%
COC(=O)C1(C)COP(=O)(NC23CC4CC(CC(C4)C2)C3)OC1 (configuration not stated) | 1.6% | 19.8% | 1.1 | -13.9% | nt | nt
C=CCOc1ccccc1CN1CCC(n2nccc2NC(=O)c2ccccc2)CC1 | -9.5% | 39.4% | 2.9 | -13.5% | -8.6% | -7.2%
Cc1cc(OCC(=O)N(Cc2ccc(N(C)C)cc2)CC2CCCO2)ccc1Cl (configuration not stated) | nt | ? | nt | 35.5µM* | 28.2µM* | 12.6µM*
Cc1nc2ccc(NS(=O)(=O)c3c(F)cc(F)cc3Br)cc2s1 | -22.0% | 50.5% | -11.8 | -25.2% | 9.8% | 16.6%[12.7 µM]
O=C(CCCn1cncn1)N1CCCC(Nc2ccc(F)cc2)C1 (configuration not stated) | -0.4% | 27.1% | -2.5 | -6.6% | -12.7% | ?
O=C(CCN1CCC2CCC(C2)C1)c1ccc(F)cc1 (configuration not stated) | 8.44µM* | 50.0% | 1.0 | -23.3% | nt | nt
Cc1ccc(S(=O)(=O)CNC(=S)c2cccc(Cl)c2)cc1 | ? | -15.3% | -12.4 | -14.9%[57.1 µM] | -36.5% | ?
COc1cccc(NC(=O)CCc2nc3c(C)nn(-c4ccc(C)cc4)c3n(C)c2=O)c1 | nt | -6.1% | nt | -11.9% | -19.9% | -23.7%[59 µM]
Oc1ccc(N2CCN(Cc3c(-c4ccccc4)nc4ccccn34)CC2)cc1 | -4.6% | ? | -25.4 | 14.1µM* | ? | 10µM*
CC(=O)Nc1ccc(N2C(=O)CC(Sc3nc4ccccc4s3)C2=O)cc1 (configuration not stated) | -9.3% | 34.7% | 3.3 | -16.6% | -31.7% | 28.2µM*
CC1=C(C(=O)Nc2cc(C(=O)N3CCN(c4ccc(Cl)cc4)CC3)ccc2C)SCCO1 | -7.8% | nt | ? | nt | nt | nt
O=C(NCc1ccc(F)cc1)c1ccc(N2CCc3ccccc32)c([N+](=O)[O-])c1 | -13.0% | 50.1µM* | -7.4 | 17.8µM* | 7.08µM* | 25.1µM*
CC(C)(C)/C(O)=C/c1nc2ccccc2oc1=O | ? | 16.8% | 1.6 | -0.6% | 4.7% | nt
COc1ccc(S(=O)(=O)NC2CCCCC2)cc1-n1cnnn1 | 26.7µM* | -4.9% | -27.4 | 79.4µM* | -25.5% | -3.3%
CCOC(=O)c1ccc(NC(=O)CSc2c(C(C)C)cnc3c2c(=O)n(C)c(=O)n3C)cc1 | nt | 20.7%[57 µM] | nt | ? | ? | ?
CCC[C@H]1NC(=O)[C@H](C)N(C)C(=O)C(C)(C)C(=O)C(C)NC(=O)[C@H](Cc2ccc(OC)cc2)N(C)C(=O)[C@H](C(C)C)N(C)C(=O)CNC(=O)[C@H](CC(C)C)N(C)C(=O)CNC(=O)[C@H]([C@@H](C)CC)OC(=O)[C@H]1C (some centres not stated) | -11.0% | -5.9% | -2.7 | 22.4µM* | nt | nt
SMILES | PLK1 PBD block | HP1b binding inh | PI5P4Ka inh | JMJD2A Tudor inh | BAZ2B inh | G9a inh
CCCc1c(C)nc2ccc(OC)cc2c1SCCC(=O)O | ? | 26.6% | -4.1 | -15.4% | -5.4% | 23.9%[59 µM]
O=C(COC(=O)c1cnccn1)Nc1ncc(Cl)cc1Cl | -28.7% | -14.5% | ? | ? | 50.1µM* | 28.2µM*
CCOC(=O)c1c(O)c2c([nH]c1=O)CCCC2 | -6.1% | 27.6% | nt | 7.5% | -6.0% | 14.7%[2.33 µM]
O=C(Nc1ccccc1N1CCOCC1)c1cc2c(s1)CCCCC2 | -4.0% | 11.4% | 1.6 | -2.2% | 7.4% | 9.0%
CC1(C)CC2CC(C)(CN2S(=O)(=O)c2ccccc2[N+](=O)[O-])C1 (configuration not stated) | 2.9% | 23.1% | 0.3 | -18.8% | nt | nt
S=c1[nH]nc(C2CCCCC2)n1/N=C/c1cccc(Cl)c1Cl | -27.7% | -14.4% | 0.7 | -35.7% | -4.2% | 8.91µM*
Cc1cn2c(=O)cc(COC(=O)c3cccc(NC(=O)c4ccccc4C)c3)nc2s1 | nt | -2.4% | nt | -3.6% | -15.0% | 17.6%[59 µM]
C[n+]1ccccc1C1CCCC/C1=N\NC(N)=S (configuration not stated) | ? | ? | -18.6 | 22.4µM* | ? | 15.8µM*
CCN(CC)c1ccc(/C=N/N2CCN(Cc3ccccc3)CC2)cc1 | 1.9% | ? | 9.9 | 22.4µM* | 14.1µM* | 10µM*
Cc1sc2nc(CN3CCCC3)nc(Cl)c2c1C | ? | 7.9% | -6.5 | -12.2% | -10.3% | ?
COc1ccc(CN(C)CCc2ccccn2)c(OC)c1OC | -6.7% | ? | -3.9 | 1µM* | 28.2µM* | 7.8%[2.33 µM]
C/C=C\C=C/C(=O)Nc1cccc(C2=NOC3(C2)C[C@@H](C(N)=O)N(C(=O)c2ccc(Cl)cc2)C3)c1 (some centres not stated) | -18.3% | 11.1% | -66.4* | -31.7% | ? | ?
Cn1c(SSc2ccc(-c3cccnc3)n2C)ccc1-c1cccnc1 | 4.23µM* | ? | 2.0 | 50.1µM* | nt | nt
CCOc1cccc(C(=O)NC(=S)NCc2cccnc2)c1 | -10.3% | 16.4% | -3.1 | -25.6% | -20.4% | -50.2%[59 µM]
Cc1nc(-n2nc(C)c(CCC(C)C)c2C)sc1C(=O)Nc1cccc(Cl)c1C | nt | 31.0% | nt | -9.6% | ? | 14.1µM*
Cc1ccccc1N1CCN(Cc2c[nH]c3ccccc23)CC1 | 3.0% | ? | nt | 5.01µM* | ? | 31.6µM*
C[C@@H](CCc1ccc(O)cc1)NCCc1ccc(O)c(O)c1 | nt | nt | nt | nt | nt | 0.6%[21.5 µM]
O=C(Nc1cc(S(=O)(=O)N2CCOCC2)ccc1N1CCCC1)c1ccc(F)cc1 | 9.47µM* | ? | ? | -30.9% | -37.1% | ?
CSc1nc(Nc2ccc(C)cc2)c(C#N)c(-c2ccccc2)n1 | nt | 37.5% | nt | -0.3% | -1.5% | -8.5%[59 µM]

Screening data from PubChem BioAssay.
